Experimental data taken from PubChem BioAssay (NCATS).
Records with an inconclusive call do not appear. Where a call stands in place of a potency, no number is given. Calls of active or inactive are those of the source. The call rests on the fitted dose curve; in most records, active means well fitted inhibition curve with a large enough effect; inconclusive means small, poorly fitted or top-dose-only effect; inactive means flat fitted curve, though single readings scatter.

What follows are compounds tested on FAB9 (assay: qHTS profiling for inhibitors of Plasmodium falciparum proliferation (AID 504749; further: nearly all actives have a fitted effect of over 60% in size)). Settings: P. falciparum in erythrocytes, SYBR Green DNA, 72 h; series mostly up to 28.7 µM.
In short: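 Each compound contacts P. falciparum-infected red blood cells for 72 h at 37 C; lysis buffer (Tris, EDTA, saponin, Triton X, SYBR Green I) is added and fluorescence measured next morning; values normalized to controls.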
Potency means the concentration at half of the fitted maximal effect.

Compound | Potency
O=C(CN1CCN(Cc2ccc3c(c2)OCO3)CC1)N1c2ccccc2Sc2ccccc21 | inactive
CN1CCC[C@@H]1CCO[C@](C)(c1ccccc1)c1ccc(Cl)cc1 | inactive
CN1CCC(OC(c2ccccc2)c2ccccc2)CC1 | inactive
CN1CCN(c2cc3c(cc2F)c(=O)c(C(=O)O)cn3-c2ccc(F)cc2)CC1 | inactive
O=C(NC1CCN(CCc2c[nH]c3ccccc23)CC1)c1ccccc1 | inactive
Cc1ncc(CO)c(C=O)c1O | inactive
COC(=O)C(c1ccccc1Cl)N1CCc2sccc2C1 (stereo not given) | inactive
CN(Cc1ccc(C(C)(C)C)cc1)Cc1cccc2ccccc12 | inactive
O=S(c1cc(Cl)cc(Cl)c1O)c1cc(Cl)cc(Cl)c1O | 0.0224 µM (active)
CN1CCN(C2=Nc3ccccc3Sc3ccc(Cl)cc32)CC1 | inactive
CN1CCN(c2c(F)cc3c(=O)c(C(=O)O)cn4c3c2SCC4)CC1 | inactive
CCN(CC)CCOC(=O)C1(c2ccccc2)CCCC1 | inactive
NC1CCN(c2nc3c(cc2F)c(=O)c(C(=O)O)cn3-c2ccc(F)cc2F)C1 (stereo not given) | inactive
CC(=O)O[C@H]1C[C@@H]2CC[C@@H]3[C@H](CC[C@@]4(C)[C@H]3C[C@H]([N+]3(C)CCCCC3)[C@@H]4OC(C)=O)[C@@]2(C)C[C@@H]1N1CCCCC1 | inactive
CC(C)(Cc1c[nH]c2ccccc12)NCC(O)COc1ccccc1C#N (stereo not given) | inactive
CNCCCCOc1ccccc1Cc1ccccc1 | inactive
O=C(CCN1CCN2CCCC2C1)N1c2ccccc2Sc2ccc(Cl)cc21 (stereo not given) | inactive
O=C1C(O)=C(O)C(=O)C(O)=C1O | inactive
O=[N+]([O-])c1cccc(S(=O)(=O)NCCNS(=O)(=O)c2cccc([N+](=O)[O-])c2)c1 | inactive
CC1CCc2c(N3CCC(O)CC3)c(F)cc3c(=O)c(C(=O)O)cn1c23 (stereo not given) | inactive
Oc1c(Cl)cc(Cl)c(Cl)c1Cc1c(O)c(Cl)cc(Cl)c1Cl | inactive
OC(C#CCN1CCCC1)(c1ccccc1)c1ccccc1 | inactive
CN(C)CCOC(c1ccc(Cl)cc1)c1ccccn1 (stereo not given) | inactive
COc1ccccc1N1CCN(CCCCNC(=O)c2ccc(-c3ccc(C(C)=O)cc3)cc2)CC1 | inactive
CO[C@]12C[C@@H](COC(=O)c3cncc(Br)c3)CN(C)[C@@H]1Cc1cn(C)c3cccc2c13 | inactive
CN1CCN(CCC(=O)N2c3ccccc3Sc3ccc(C(F)(F)F)cc32)CC1 | inactive
CC(C)[N+](C)(C)CC(O)COc1cccc2ccccc12 (stereo not given) | 7.94 µM (active)
CN(C)CCN1C(=O)c2ccccc2N(C)c2ccccc21 | inactive
CCN(CC)CCOc1ccccc1C(=O)CCc1ccccc1 | inactive
CC[N+](C)(CC)CCOC(=O)C(O)(c1ccccc1)C1CCCCC1 (stereo not given) | inactive
